Columns and labels:
Assay type in all cases: functional
[1] = molecular target: Solute carrier family 2, facilitated glucose transporter member 1 (Homo sapiens) (UniProt P11166); experiment: ST_JUDE_LEISH: Cytotoxicity at 2uM final concentration against transgenic Leishmania Mexicana promastigotes LmGLUT1 that are glucose transport deficient and complemented with the human glucose transporter GLUT1. Activity is measured by DNA content using SYBR green in vitro
[2] = molecular target: Hexose transporter 1 (Plasmodium falciparum) (UniProt O97467); experiment: ST_JUDE_LEISH: Cytotoxicity at 2uM final concentration against transgenic Leishmania Mexicana promastigotes LmPfHT that are glucose transport deficient and complemented with the Plasmodium falciparum hexose transporter. Activity is measured by DNA content using SYBR green in vitro
[3] = molecular target: Glucose transporter (Leishmania mexicana) (UniProt O61059); experiment: ST_JUDE_LEISH: Cytotoxicity at 2uM final concentration against transgenic Leishmania Mexicana promastigotes LmGT2 that are glucose transport deficient and complemented with the L. Mexicana glucose transporter 2. Activity is measured by DNA content using SYBR green in vitro

Solute carrier family 2, facilitated glucose transporter member 1 (Homo sapiens), sequence (P11166 whole entry): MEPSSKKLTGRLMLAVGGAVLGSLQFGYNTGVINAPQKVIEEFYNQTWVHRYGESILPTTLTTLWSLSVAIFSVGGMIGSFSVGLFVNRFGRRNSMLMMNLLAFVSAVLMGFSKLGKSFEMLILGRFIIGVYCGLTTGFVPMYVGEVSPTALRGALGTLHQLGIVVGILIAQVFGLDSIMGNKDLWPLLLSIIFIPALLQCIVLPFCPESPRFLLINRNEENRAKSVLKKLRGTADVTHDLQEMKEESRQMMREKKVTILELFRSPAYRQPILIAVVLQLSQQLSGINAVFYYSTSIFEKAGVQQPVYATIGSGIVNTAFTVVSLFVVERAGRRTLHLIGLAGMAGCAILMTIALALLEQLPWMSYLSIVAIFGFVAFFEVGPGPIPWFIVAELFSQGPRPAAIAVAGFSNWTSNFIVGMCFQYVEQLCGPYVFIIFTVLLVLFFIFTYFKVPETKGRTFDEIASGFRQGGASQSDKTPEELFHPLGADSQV

SMILES: Nc1c(I)cc(C(=O)Nc2ccc3nc4c(c(N)c3c2)CCCC4)cc1I
- inhibition [1]: 2.52%
- inhibition [2]: 1.16%
- inhibition [3]: 1.17%

SMILES: COc1ccc(CCNCC(O)c2cccc(Br)c2)c(Cl)c1OC (stereo unspecified)
- inhibition [1]: -3.38%
- inhibition [2]: -1.73%
- inhibition [3]: -3.62%

SMILES: O=C1COC(c2ccccc2)(c2ccccc2)CN1CC1CCN(Cc2ccc(O)cc2Cl)C1 (stereo unspecified)
- inhibition [1]: 3.1%
- inhibition [2]: 1.71%
- inhibition [3]: 2.56%

SMILES: CN(c1ccc(C(=O)N[C@@H](CCC(=O)O)C(=O)O)cc1)S(=O)(=O)c1ccc2nc(N)[nH]c(=O)c2c1
- inhibition [1]: 2.98%
- inhibition [2]: -0.77%
- inhibition [3]: 0.27%

SMILES: CCNc1cc(C(=O)N[C@@H](Cc2ccccc2)[C@H](O)CNC(C)(C)Cc2cccc(Cl)c2)cc(N2CCCCS2(=O)=O)c1
- inhibition [1]: 5.21%
- inhibition [2]: 1.94%
- inhibition [3]: 6.82%

SMILES: Cc1cc(NC2CCN(CC3CCCCC3)C2)nc(Nc2ccc(Cl)cc2)n1 (stereo unspecified)
- inhibition [1]: 3.89%
- inhibition [2]: 3.7%
- inhibition [3]: 2.63%

SMILES: COc1cccc(OC)c1OCCCOc1c(C)nc(N)nc1N
- inhibition [1]: 0.61%
- inhibition [2]: 1.79%
- inhibition [3]: 0.4%

SMILES: Cc1ccc2c(=O)cc(CCc3cccc(F)c3F)n(CC(=O)N(Cc3ccc(-c4ccc(C(F)(F)F)cc4)cc3)C3CCN(C)CC3)c2n1
- inhibition [1]: 2%
- inhibition [2]: 0.92%
- inhibition [3]: 1.01%

SMILES: CC1CCCCN1Cc1cccc(-c2c[nH]c3nc(NC4CCCC4)ncc23)c1 (stereo unspecified)
- inhibition [1]: 10.8%
- inhibition [2]: 6.53%
- inhibition [3]: 6.08%

SMILES: CC(Cl)=CCc1c(C)nc2c(ccc3ccccc32)c1O
- inhibition [1]: 4.44%
- inhibition [2]: 3.06%
- inhibition [3]: 3.58%

SMILES: COc1ccc2c(c1)nc(CNC(=N)N)n2Cc1ccc(Cl)cc1
- inhibition [1]: 1.63%
- inhibition [2]: 1.08%
- inhibition [3]: 1.85%

SMILES: O=C(Nc1ccc(C(F)(F)F)cc1)NC1CCN(c2ccnc3cc(Cl)ccc23)C1 (stereo unspecified)
- inhibition [1]: 3.59%
- inhibition [2]: 3.27%
- inhibition [3]: 0.73%

Source: ChEMBL document CHEMBL3433997, “St. Jude Leishmania screening dataset” (2016)
